Shown is part of a subset that was picked to be rich in hits.
Tg IFNy HTS – T. gondii growth inhibition with IFN-gamma, primary screen, cell-based; activity change, negative = inhibition, % (test concentration not listed); Toxoplasma gondii growth in IFN-gamma-treated host cells; stronger effect = lower value; 69,000 tested, 3.8% active; in the data active = activity change below about -70%, passing the limit was not always enough;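 also: host cells are HeLa cells infected with Toxoplasma gondii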
Numbers stand for hits; n = inactive; ! = a repeat was not active.

SMILES | Tg IFNy HTS
NC(=NCCCCCCN=C(N)/N=C(\N)Nc1ccc(Cl)cc1)/N=C(\N)Nc1ccc(Cl)cc1 | -82.4
Cc1ccc2c(c1)C(NC(=O)CN(C)C1CCS(=O)(=O)C1)CC1(CCOCC1)O2 (centres undefined) | n
CCN1CCCc2cc(CN(C3CCCC3)S(=O)(=O)c3ccc4[nH]c(=O)ccc4c3)ccc21 | -86
COc1cc2oc3cc(OC)c(OC)c(CC=C(C)C)c3c(=O)c2c(O)c1CC=C(C)C | n
CC(C)NC(=O)N1Cc2ccnn2CC(COCc2cccnc2)C1 (centres undefined) | n
Cc1ccc(S(=O)(=O)NCc2noc(-c3ccc(Cl)cc3)n2)s1 | n
COCCNC(=O)c1ccc(-c2nc(CN3CCN(c4ccccc4)CC3)c(C)o2)cc1 | n
CN1CCN(CCn2cnc(-c3ccccc3)c2-c2cnc[nH]2)CC1 | n
CCc1cc(-c2ccccc2CO)ccc1NC(C)=O | n
C[C@H]1CN2C[C@H](O)CC2CN1Cc1cc2cc3c4c(c2oc1=O)CCCN4CCC3 (some centres undefined) | n
O=C(CCN1CCCCO1)NCc1ccc2c(c1)OCCCO2 | n
CC(C)(C)c1ccc(C(=O)N2NC(=Nc3ccccc3)SC2(C)C)cc1 | -87
CN1CC2(CCN(C(=O)c3ccc[nH]3)CC2)OCC1=O | n
COc1ccc(S(=O)(=O)N(C)C[C@@H]2OCCCC[C@H](C)Oc3ccc(NC(=O)Cc4ccccc4)cc3C(=O)N([C@H](C)CO)C[C@H]2C)cc1 | n
COc1ccc(-c2nc(N3CCc4ccccc4C3)c3ccccc3n2)cc1 | n
Brc1ccc(Nc2c3ccccc3nc3ccccc23)cc1 | -92.4
Cc1cc(C2CCCCC2)n(O)c(=O)c1 | -82.2!
COc1ccccc1CN(CCCn1ccnc1)Cc1cn(C)c2ccccc12 | n
CCn1c(C)nc2cc(NC(=O)c3cnc(N4CCOCC4)nc3)ccc21 | n
COc1ccc(-c2nc(C)c(CCNS(=O)(=O)c3ccc(C)c(C)c3)s2)cc1OC | n
Cc1cc(C(F)(F)F)nc(CCn2ccnc2-c2ccc(-n3ccnc3)cc2)n1 | n
CCN1c2cc(C)ccc2-n2cccc2C12CCN(S(=O)(=O)c1ccc(C)cc1)CC2 | -86
CN(C)CC(=O)N1CCCC2(CC(Nc3nccs3)CO2)C1 (centres undefined) | n
c1ccc(CNc2nc(N3CCOCC3)nc(N3CCOCC3)n2)cc1 | -82.5
CCc1ccc(NC(=O)Cn2ncc3c(N4CCN(c5ccccc5)CC4)ncnc32)cc1 | n
SMILES | Tg IFNy HTS
Cc1ccc(-c2nc3c(s2)CN(C(=O)Nc2ccccc2C)CC3)cc1 | n
CCCN1C(=O)CCc2cc(NC(=O)c3cc(F)cc(F)c3)ccc21 | n
O=C(COc1ccc(Cl)cc1)Nc1c[nH]c(=O)[nH]c1=O | -106
COc1ccc(NC(=O)c2nc(Nc3ccc(Cl)cc3)c3ccccc3n2)cc1Cl | n
Cc1cnc(CN2CCC(Cc3nn(C)c(=O)n3-c3ccccc3)CC2)[nH]1 | n
CCc1cc(C(=O)Cc2nc3ccccc3s2)c(O)cc1O | n
CCN1c2cc(C)ccc2-n2cccc2C12CCN(S(=O)(=O)c1ccc(C(C)(C)C)cc1)CC2 | n
Cc1ccc(CN2CCOC3(CCCN(C(=O)C(C)C)C3)C2)o1 (centres undefined) | n
COc1ccc2c(c1)c(CC(=O)N1CCOCC1)c(C)n2C(=O)c1ccc(Cl)cc1 | n
COCCCN(Cc1ccco1)c1nc(-c2ccc(OC)cc2)nc2ccccc12 | n
CCOc1cccc(C2c3[nH]c4ccccc4c3CCN2C(=O)COC)c1 (centres undefined) | n
COc1ccc(-c2nc(Cn3nnc(C(=O)Nc4cccc(C(F)(F)F)c4)c3C)c(C)o2)c(OC)c1 | n
c1cc2c(cc1-c1csc(-c3ccc4c(c3)OCCO4)n1)OCCO2 | n
CC(=O)C(C)(C)OC(=O)NCc1cccs1 | n
c1ccc2c(c1)CC(N1CCCN(Cc3cc4n(n3)CCCNC4)CC1)C2 | n
CCOCC(=O)N1Cc2nccn2CC(Cn2cccn2)C1 (centres undefined) | n
c1ccc(-c2ccccn2)nc1 | n
CCC(=O)N1CCC2(CC1)Nc1ccc(Cl)cc1-n1cccc12 | n
Cc1ccc(C(=O)O)cc1NC(=O)c1cccs1 | n
CC(C)(C)c1nc2ccccc2c2nnc(SCc3ccccn3)n12 | -79
COc1ccc(C(=O)Nc2ccc(-c3nc(Cn4nc(C)cc4C)c(C)o3)cc2)cc1F | n
Cc1cccc(-c2cc3nc4c(c(=O)n3[nH]2)CCC4)c1 | -100
CC(c1ccccc1)n1c(SCC(=O)O)nnc1C1CCOCC1 (centres undefined) | n
CCOC(=O)c1c(NC(=O)c2ccccc2)sc(C(=O)Nc2ccccc2)c1C | n
COc1ccc(C(=O)O/N=C2/C(=O)N(C)c3ccccc32)cc1 | -100

Assay outcomes deposited in PubChem by Broad Institute.
